Assay results published in PubChem BioAssay (NCI).
About 79,000 compounds went through this panel and 15% of them were active in at least one assay; those are over-represented in the sample as a whole. Activity calls are given as the source filed them. Cut-off read from the data, not from the text of the source: active = growth inhibition above about 70%; inactive = the rest. *1 amine or outer side, *2 acyl side, *3 side chain or, on linkers, in order; H or OH if unused. Where a SMILES comes first, the peptide text is derived from it. [ ]: non-standard residue; d: D form. X12 = NC(N)=NCC(O)CC(N[*:1])C(=O)[*:2]; Orn = NCCC[CH](N)C(=O)O

Experiments:
[1] = NCI Yeast Anticancer Drug Screen. Data for the rad50 strain (AID 155);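 note: 0% = growth of vehicle-only cultures of the same strain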; conditions: S. cerevisiae rad50 strain growth inhibition; at 50.0 µM; active compounds read high
Method in brief: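 Yeast carrying a defined DNA repair defect were exposed to test compounds, and growth was compared with vehicle-treated controls to give percent inhibition.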

[2] = NCI Yeast Anticancer Drug Screen. Data for the mec2-1 strain (AID 157); conditions: S. cerevisiae mec2-1 strain, at 50.0 µM, active compounds read high
Method in brief: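 Each compound was tested on mec2-1 yeast, a strain altered in DNA damage repair or cell cycle control. Growth inhibition is reported relative to vehicle.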

[3] = NCI Yeast Anticancer Drug Screen. Data for the sgs1 mgt1 strain (AID 161);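 note: 0% = growth of cultures given vehicle only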; conditions: S. cerevisiae sgs1 mgt1 strain, at 50.0 µM, active compounds read high
Method in brief: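 Genetically altered yeast, compound exposure, growth inhibition relative to vehicle.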

[4] = NCI Yeast Anticancer Drug Screen. Data for the cln2 rad14 strain (AID 165);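 note: 0% = growth equal to vehicle treated cultures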; conditions: S. cerevisiae cln2 rad14 strain, at 50.0 µM, active compounds read high
Method in brief: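 Test compounds were added to cln2 rad14 yeast cultures; inhibition of growth was then determined by comparison with vehicle treatment.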

[5] = NCI Yeast Anticancer Drug Screen. Data for the bub3 strain (AID 167); conditions: S. cerevisiae bub3 mutant strain, at 50.0 µM, active compounds read high
Method in brief: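 Compounds were applied to a genetically altered yeast strain carrying a cell-cycle control defect. Growth inhibition was scored against vehicle-treated controls.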

[6] = NCI Yeast Anticancer Drug Screen. Data for the mlh1 rad18 strain (AID 175); conditions: S. cerevisiae mlh1 rad18 strain growth inhibition; at 50.0 µM; active compounds read high
Method in brief: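 Inhibition values reflect reduced growth of mutant yeast versus vehicle-treated controls following compound exposure; the mutations affect DNA damage repair.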

Measured: growth inhibition

COc1ccc2c(ccc[n+]2CC(=O)c2ccc(Cl)cc2)c1
inactive: [1] -35.9% | [2] -8.35% | [3] -17.2% | [4] 28.4% | [5] -0.5% | [6] -3.7%

O=C(CN=C(CN(c1ccccc1)c1ccccc1)Oc1c(Cl)cc(Cl)cc1Cl)n1cnc2ccccc21
inactive: [1] 0.9% | [2] -9% | [3] 35.3% | [4] -63.4% | [5] -46.4% | [6] 10.4%

CC(=O)OCCC(=O)Nc1cc([N+](=O)[O-])ccc1OCc1ccccc1
inactive: [1] 7.05% | [2] 1.6% | [3] -6.45% | [4] -3.8% | [5] 3.65% | [6] -16%

COC(=O)C1(NC(=O)C2(N3C(=O)c4ccccc4C3=O)CCCC2)CCCC1
inactive: [1] -7.95% | [2] -0.95% | [3] -12.7% | [4] -9.45% | [5] -17.9% | [6] 1.6%

C=COC(=O)c1ccccc1O
inactive: [1] -32.7% | [2] -34% | [3] -22.3% | [4] 3.8% | [5] -36.8% | [6] -5.55%

O=[N+]([O-])c1cccc([I+]c2cccc([N+](=O)[O-])c2)c1
active: [1] 98.5% | [2] 95.8% | [3] 97.7% | [4] 96.5% | [5] 97.2% | [6] 98.2%

O=c1oc2ccccc2cc1S(=O)(=O)c1ccccc1
inactive: [1] 1.35% | [2] 4.8% | [3] 1.4% | [4] -53.1% | [5] -0.95% | [6] 18.4%

CNc1nc(NC)nc(-c2ccccc2)n1
inactive: [1] -25.2% | [2] -16.1% | [3] -26.9% | [4] -55% | [5] -22.6% | [6] -22.9%

Cc1cc(=O)n2cn[nH]c2n1
inactive: [1] 24.4% | [2] -11.6% | [3] 24.1% | [4] 5.25% | [5] 9.25% | [6] 25.8%

Nc1nc(O)cc(=O)[nH]1
inactive: [1] 3.35% | [2] -1.95% | [3] -0.65% | [4] -8.5% | [5] 2.35% | [6] -3.25%

Nc1nc(=O)n(CCCOc2ccc([N+](=O)[O-])c(Cl)c2)cc1-c1ccc(Cl)c(Cl)c1
inactive: [1] -1.2% | [2] -8.2% | [3] -5.4% | [4] -21.4% | [5] -3.15% | [6] 6.2%

C[C@]12CC[C@@H]3c4cc(OCC(F)(F)F)c(O)cc4/C(=N/O)C[C@H]3[C@@H]1CC[C@@H]2O
inactive: [1] -0.75% | [2] -4.55% | [3] 4.65% | [4] 17.6% | [5] 12.8% | [6] 13.2%

O=S1(=O)C2CCC(C2)C1Cl (stereo unspecified)
inactive: [1] 4.5% | [2] 2.75% | [3] 7.45% | [4] -18.9% | [5] -1.05% | [6] 4.2%

COc1ccc(CNc2ccccc2)cc1OC
inactive: [1] -6% | [2] 7.95% | [3] -3% | [4] -33.6% | [5] -9.15% | [6] -40%

CC(O)C(NC(=O)C(CCCN)NC(=O)C(CC(O)CN=C(N)N)NC(=O)C(N)CCCN=C(N)N)C(=O)NC(CCCN)C(=O)NC(CC(O)CN=C(N)N)C(=O)NC(Cc1ccc(O)cc1)C(=O)O (stereo unspecified) (tested in a mixture with another compound) (H-R[X12][Orn]T[Orn][X12]Y-OH; configuration not given here)
inactive: [1] 39.6% | [2] -3.3% | [3] 19.5% | [4] 8.45% | [5] 27.9% | [6] 38.1%

CCCc1cc(=O)oc2c3c(c4c(c12)OC(C)(C)CC4)O[C@H](C)C(C)[C@@H]3O (stereo partly specified)
inactive: [1] 9.9% | [2] 7.45% | [3] 22.1% | [4] -11.3% | [5] 2.85% | [6] -10.6%

O=C(/C=C/c1ccc2c(c1)OCO2)c1cccc2ccccc12
inactive: [1] -4.4% | [2] -14.6% | [3] -17.4% | [4] 4.05% | [5] -3% | [6] 5%

Cc1ccc(S(=O)(=O)NC(=O)NCCCS(C)=O)cc1 (stereo unspecified)
inactive: [1] -3.5% | [2] -6.5% | [3] 6.8% | [4] -7.8% | [5] 2.9% | [6] 10.3%

CSc1cc(C)n2nnnc2n1
inactive: [1] 1.25% | [2] -11.9% | [3] -3.2% | [4] -27.2% | [5] -3.75% | [6] -0.3%

CC1=NN(C(=O)Cc2ccccc2)C(=O)/C1=C\c1ccco1
inactive: [1] -37.9% | [2] -37.4% | [3] -47.9% | [4] -13.8% | [5] -25.9% | [6] -55.9%

O=S1(=O)C2C=CCC1C(Cl)CC2 (stereo unspecified)
inactive: [1] -7.7% | [2] 29.9% | [3] 36% | [4] -24.4% | [5] 24.9% | [6] -5.25%

CC1=C(C(=O)CC(=O)Nc2ccc(Cl)c(Cl)c2)Sc2ccccc2N1
inactive: [1] 8.1% | [2] 21.9% | [3] -4.3% | [4] 13.7% | [5] 0.25% | [6] 20.9%

COC(=O)[C@@H]1CON(Cc2ccccc2)C1CC1(C)OCCO1 (stereo partly specified)
inactive: [1] 0.85% | [2] -7.3% | [3] 23.8% | [4] 0.6% | [5] 7.35% | [6] 8.45%

CCOC(=O)/C=C/C(=O)OCC
inactive: [1] -2.15% | [2] -0.2% | [3] -4.8% | [4] -2.55% | [5] 6.65% | [6] -2.65%

N#CCCN1CCCC1=O
inactive: [1] -11.8% | [2] -7.55% | [3] -12.5% | [4] -22.4% | [5] 6% | [6] 6.15%

N#CCN(CCc1ccccc1)CCc1ccccc1
inactive: [1] 8.35% | [2] -9.95% | [3] 13.2% | [4] -17.6% | [5] -0.35% | [6] 34.1%

CC12CCC(CC1)C2(C)C
inactive: [1] 5.6% | [2] 0.3% | [3] 0.15% | [4] -4.8% | [5] 4.75% | [6] -1.6%

C(=N/Nc1ccccc1)/c1ccco1
inactive: [1] 31.6% | [2] -1% | [3] -2.05% | [4] 13.7% | [5] 12.5% | [6] 54.9%

Cc1ccc(C(=O)C2CC2c2ccccc2)cc1 (stereo unspecified)
inactive: [1] 6.05% | [2] -1.9% | [3] -13.7% | [4] -38% | [5] -0.95% | [6] -7%

CSC(SC)C(OC(C)=O)C(OC(C)=O)C(OC(C)=O)C(COC(C)=O)OC(C)=O (stereo unspecified)
inactive: [1] -11.7% | [2] 11.4% | [3] 3.15% | [4] -30.9% | [5] 2.3% | [6] 3.85%

COc1ccc2c(c1)C(=O)C1(C2)[C@H](c2ccccc2)C2C(=O)c3cc(OC)ccc3C2[C@H]1c1ccccc1 (stereo partly specified)
inactive: [1] -20.4% | [2] -3% | [3] 11.9% | [4] -5.2% | [5] 21.1% | [6] 9.3%

Cc1nc2c(-c3ccccc3)[nH]c(C)c2c(=O)o1
inactive: [1] -17.2% | [2] -40.1% | [3] -31.9% | [4] -8.8% | [5] -18.5% | [6] -24.4%

CC(=O)C1C(=O)NC(=O)C1=O (stereo unspecified)
inactive: [1] -2.9% | [2] -23.5% | [3] -14.2% | [4] 0.2% | [5] -18.9% | [6] -18.9%

CC(=O)O[C@H]1C[C@H]2[C@@H](OC(C)=O)/C=C3\C[C@](C)(C(=O)[C@H](O)C(=C1C)C2(C)C)[C@@H](O)C[C@@H]3OC(=O)[C@H](O)[C@H](c1ccccc1)N(C)C
inactive: [1] 7.3% | [2] -0.45% | [3] -8.6% | [4] -10.3% | [5] -1.4% | [6] 2.4%

COC(=O)c1n[nH]n(Cc2cccs2)c1=O (tested in a mixture with another compound)
inactive: [1] 14.8% | [2] 13.9% | [3] 16.1% | [4] -0.85% | [5] 10.6% | [6] 26.2%

O=C(C(c1ccccc1)c1ccccc1)N(CCO)c1ccccc1
inactive: [1] -12% | [2] -28.6% | [3] -4.2% | [4] -9.5% | [5] -4.6% | [6] -0.65%
